Shown are actives, neighbours in structure and some others; about 3.6% of the full set was active somewhere.
PMP22 txn = PMP22 gene transcription modulation; S16 Pmp22-F2sN Schwann cells, FLuc/NLuc coincidence luminescence, 24 h; Potency, µM (doses to about 57.5 µM), without a hit: at the highest dose activity change, negative = inhibition, most hits filed as inhibitors; actives 2% (n = 43,000); AID 1508649; active = clear falling dose curves in both reporters; inconclusive = both reporters move, but less clearly or upward; inactive = either reporter flat; the % is the NLuc reporter signal; note: % is set by controls: 0 for no effect and ±100 for the full control effect
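Schwann cells carrying the coincidence reporter were exposed to library compounds for 24 h at 37C, then lysed and read for FLuc and, after quenching, NLuc luminescence on a CCD imager.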
HTT-AS promoter = HTT-AS promoter activation. HEK293 HTT-AS promoter firefly luciferase reporter, 24 h; response scale: percent change from vehicle, -100% = no light. Potency, µM (doses to about 57.5 µM), without a hit: top-dose activity change, positive = activation, usual class: activators. actives 0.24% (n = 48,000); note: nearly all actives have a fitted effect of over 55% in size
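Quantitative HTS used concentration series of up to 57.5 uM final on HEK293 luciferase reporter cells, 24 h at 37 degrees C. Readout was Dual-Glo firefly luminescence.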
S16 F2sN tox = S16 Schwann cell cytotoxicity; S16 Pmp22-F2sN Schwann cells (luciferase reporters placed in the Pmp22 gene) viability, CellTiter-Glo, 24 h; Potency, µM (top dose mostly 57.5 µM), inactives show at the top dose activity change, negative = cytotoxicity, hits mostly cytotoxic; actives 0.48% (n = 43,000); note: % is set by controls: 0 for no effect and ±100 for the full control effect; nearly all actives have a fitted effect of over 65% in size
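Rat S16 Schwann reporter line, 24 h treatment with library compounds delivered at 23 nL per well. Cell viability by CellTiter-Glo luminescence.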
mTORC1 inh = mTORC1 pathway inhibition measured by phospho-rpS6 | Tsc2-/- p53-/- MEF, phospho-rpS6 immunofluorescence/PI, 24 h | AID 493208 | Potency, µM (highest dose often 38.3 µM), without a hit: top-dose activity change, negative = inhibition, usual class: inhibitors | actives 0.78% (n = 44,000);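 note: plate controls were DMSO for no effect and rapamycin for full effect; nearly all actives have a fitted effect of over 50% in size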
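Plate MEFs (Tsc2-/-, p53-/-, empty vector) in DMEM/10% FBS; after 24 h add compound, incubate 24 h at 37 degree Celsius; fix in PFA/TX-100, block, stain phospho-rpS6 and 10 uM PI; scan at 488 nm; report % positive cells.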
HTT prom inh = inhibitors of huntingtin promoter activity; HEK293 HTT promoter firefly luciferase reporter, 24 h; Potency, µM (titrated, usually from 57.5 µM), inactives show top-dose activity change, negative = inhibition, usual class: inhibitors; actives 0.93% (n = 48,000); AID 1508623; note: nearly all actives have a fitted effect of over 50% in size
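Firefly luciferase readout (Dual-Glo, 10 min RT) after 24 h, 37 °C compound exposure (final up to 57.5 uM) of HEK293 reporter cells cultured 24 h beforehand; PTC124 at 50 uM final as control inhibitor; activity scaled vehicle 0%, zero RLU -100%.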
* = called active by the depositor; u = inconclusive; x = no result given; ! = not active in a repeat; [ ] = remark or other dose. Unless noted, calls come from the whole dose curve; as a rule, active = well fitted curve in the direction sought with a large enough effect; inconclusive = small, poorly fitted or top-dose-only effect, or another doubt; inactive = no such curve, though single readings can be large; an effect the other way counts as inactive or inconclusive. Potency is the fitted concentration of half-maximal effect.

SMILES | PMP22 txn | HTT-AS promoter | S16 F2sN tox | mTORC1 inh | HTT prom inh
CC(C)c1ccc(C2NC(=O)c3c(sc4c3CCN(C)C4)N2)cc1 (stereo not drawn) | u | 5.5% | u | 0.7% | -4.8%
CCOC(=O)c1c(-c2ccccc2)csc1NC(=O)c1nc(S(=O)(=O)CC)ncc1Cl | 4.5µM* | -87.9% | 11.2µM* | u | u
Cc1nc2cc(-c3cccc(F)c3)nn2c(C)c1CCC(=O)NCCc1ccccc1 | -28.4% | -61.8% | 1.9% | 4.4% | u
Cn1nc(C(=O)NCc2cccc(Cl)c2)c2c1-c1ccccc1S(=O)(=O)C2 | -20.1% | -13.7% | 6.5% | 2.8% | -15.2%
CCCc1oc2ccc(NS(=O)(=O)c3ccc(OCC)cc3)cc2c1C(=O)OCC | u | -38.7% | -26.9% | 14.7µM* | u
CCCCn1c(=O)c2oc3ccccc3c2n(CC(=O)Nc2cc(C)ccc2C)c1=O | u | -8.3% | -0.2% | -5.0% | -12.9%
COc1ccccc1-c1cc2nc(C)c(CCC(=O)NCc3cccc(Cl)c3)c(C)n2n1 | u | -80.0% | 2.3% | 0.2% | 12.6µM*
CCOC(=O)c1c(C)oc2ccc(N(C(=O)c3ccncc3)S(=O)(=O)c3ccc(F)cc3C)cc12 | u | -47.6% | -22.0% | -4.7% | u
C[C@]12CC[C@@H]3c4ccc(O)cc4CC[C@H]3[C@H]1[C@@H](O)[C@@H](O)[C@H]2O | x | 8.8% | x | x | 15.0%
Nc1ccc(C(=O)c2cc3c(ccc4ccccc43)[nH]2)cc1 | x | -25.7% | x | x | -17.2%
CC1(c2ccc(Cl)cc2)CC(C)(C)N(C(=O)c2ccccc2)c2ccccc21 (stereo not drawn) | u | -39.8% | -28.6% | -0.8% | 25.1µM*
CCc1ccc(-n2c(=O)c3c4c(sc3n(CC(=O)c3ccc(F)cc3)c2=O)CCC4)cc1 | u | -7.1% | -18.7% | 5.21µM* | -7.5%
CCc1c(C)sc2c1CCN(Cc1cccc(F)c1)C2c1ccccc1 (stereo not drawn) | u | -44.0% | 10µM* | 7.3% | u
Cn1c(=O)c2c(nc(N3CCOCC3)n2Cc2ccccc2)n(C)c1=O | -6.5% | -2.2% | 11.4% | -0.1% | -4.9%
CCCCN(CC)CCNC(=O)C1CCN(c2nnc(C)c3c(C)n(-c4ccc(C)cc4)nc23)CC1 | u | -12.6% | u | 14.7µM* | -8.4%
O=C(Nc1ccc2oc(-c3cc(Br)ccc3Cl)nc2c1)c1cc2ccccc2o1 | u | -43.4% | u | 4.14µM* | u
COc1ccc(NC(=O)Nc2nnc(C)s2)cc1 | u | 11.2µM* | 10.1% | -0.5% | 31.2%
CC(C)(C)c1cc(C(C)(C)C)c(NC(=O)c2c[nH]c3ccccc3c2=O)cc1O | x | -8.2% | x | x | -25.9%
Cc1cccc(CNC(=O)c2cnc3sc(N4CCOCC4)nn3c2=O)c1 | -9.9% | -4.9% | 1.3% | 5.6% | 10.7%
CCOc1ccc(CN2CCN(Cc3ccc4c(c3)c3ccccc3n4CC)CC2)cc1 | u | -57.7% | u | u | 31.6µM*
CCCCn1c(=O)c2oc3ccccc3c2n(CC(=O)Nc2cccc(Cl)c2)c1=O | -19.7% | -12.9% | 7.9% | 5.0% | -2.5%
Cc1ccc(-c2nc(Cn3c(SCc4ccc(F)cc4)nc4cccnc43)c(C)o2)cc1 | 7.38µM* | -35.8% | -18.1% | -7.8% | u
COc1cc(C(=O)Nc2sc3c(c2C#N)CCCC3)c(Br)c(OC)c1OC | 13.4µM* | -33.2% | u | 7.4% | -7.7%
CN(C)c1ccc(Nc2ncnc3sc4c(c23)CCCC4)cc1 | u | -78.6% | -14.9% | 0.0% | 11.2µM*
CCc1c(C)sc2c1CCN(Cc1ccc(F)cc1)C2c1ccccc1 (stereo not drawn) | u | -26.1% | 8.91µM* | 0.0% | u
SMILES | PMP22 txn | HTT-AS promoter | S16 F2sN tox | mTORC1 inh | HTT prom inh
CC(=O)O[C@H]1CC[C@@]2(C)C(=CC[C@@H]3[C@@H]2CC[C@]2(C)C(C(C)=O)=CC[C@@H]32)C1 | x | -5.3% | x | x | -4.2%
CC(C)Oc1ccc2c(=O)c(-c3ccccc3)coc2c1 | x | 0.863µM*! | x | x | 24.3%
CC1(C)Cc2c(-c3ccccc3)c(-c3ccc(Cl)cc3)c(CC(=O)O)n2C1 | x | -31.4% | x | x | -21.8%
CCc1c(C)sc2c1CCN(Cc1ccc(C#N)cc1)C2c1ccccc1 (stereo not drawn) | u | 4.1% | u | 12.5% | -18.8%
C[C@H]1C[C@H](O)c2ccsc2S1(=O)=O | x | 0.4% | x | x | -0.2%
CCc1nc(C)cn1S(=O)(=O)c1ccc(Cl)c(Cl)c1OC | u | -89.3% | -7.2% | -16.7% | 12.6µM*
CCOC(=O)c1c(C)oc2nc(C)nc(NCCc3ccc(Cl)cc3)c12 | -35.1% | -18.9% | 13.6% | u | -4.7%
CN(c1ccccc1)S(=O)(=O)c1ccc(NC(=O)c2nc(S(C)(=O)=O)ncc2Cl)cc1 | 2.12µM* | -94.6% | 4.47µM* | 1.17µM* | u
COc1ccc(NC(=O)CSc2oc(-c3cccs3)nc2S(=O)(=O)c2ccc(C)cc2)c(OC)c1 | 59.5% | 2.0% | 7.2% | 3.1% | -28.4%
CC1CCN(S(=O)(=O)c2ccc(C(=O)Nc3sc4c(c3C(N)=O)CC(C)(C)NC4(C)C)cc2)CC1 | u | -15.8% | u | 18.5µM* | -16.3%
COc1cc(C=C2CCC/C(=C\c3ccc(O)c(OC)c3)C2=O)ccc1O | x | -80.2% | x | x | u
COc1cc(NC(=O)Cn2nc(C(F)(F)F)c3c2CCCC3)cc(OC)c1OC | u | -34.4% | 6.6% | -24.3% | 22.4µM*
COc1ccccc1NC(=O)CSc1nnc2c3ccccc3n(C(C)C)c2n1 | u | -29.9% | u | 14.7µM* | u
CCCCNC(=O)CCc1c(C)nc2cc(-c3ccccc3)nn2c1C | -0.5% | -69.6% | 0.3% | -5.2% | 2µM*
CC(C)CS(=O)(=O)c1oc(-c2ccc(F)cc2)nc1S(=O)(=O)c1ccccc1 | u | -94.4% | 4.47µM* | 0.736µM* | u
Cc1oc2ncn(CC(C)C)c(=O)c2c1C(=O)NCCc1ccc(Cl)cc1 | u | -14.6% | -9.0% | 1.3% | u
